# Measurements: PubChem BioAssay
# Where “and” joins values, the source holds several entries; their conditions need not be identical. Equal entries are not always repeated. For some assays here: Measured potencies and affinities stand elsewhere. Some structures have more than one record in an assay (separate samples or runs), and their calls can disagree. Calls of active or inactive are those of the source. Unless noted, how the calls were made is not given here.
# Key:
# [1] = compounds altering circadian rhythm period length – cell-based, LOPAC library, luminescence reporter (AID 2774); details: circadian reporter cells, at 7 µM, actives lie on both sides;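 further: values are relative to mean of DMSO wells on each plate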
# [2] = system: Hepatitis C virus NS3 helicase; assay: blockers of NS3h binding to ssDNA – biochemical, fluorescence polarization, LOPAC1280 library, primary screen (AID 687035; in the data active means inhibition above about 37%); details: Purified HCV NS3 helicase, Cy5-dT15 ssDNA binding fluorescence polarization; stronger effect = higher value; concentration not given here
# [3] = compounds altering Cy5-DNA-NS3h complex signal – biochemical, LOPAC1280, artefact control for HCV NS3 helicase inhibitor project (AID 687037); details: Cy5-DNA-NS3h complex fluorescence interference counterscreen
# [4] = system: Aerobactin synthetase IucA (Klebsiella pneumoniae); assay: inhibition of K. pneumoniae IucA enzyme – biochemical, Tocris library, absorbance (AID 1345561); details: purified IucA enzyme assay, absorbance (OD) read-out; stronger effect = lower value;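 tested at 8 µM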;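 further: 100% = enzyme without compound and 0% = no enzyme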
# [5] = system: Aerobactin synthetase IucA (Klebsiella pneumoniae, hypervirulent); assay: biochemical IucA inhibition screen of LOPAC library by absorbance (AID 1346212); details: IucA enzyme assay, absorbance (OD) readout; stronger effect = lower value;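 tested at 8 µM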;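 further: 100% = no compound wells and 0% = no enzyme wells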
# [6] = viability loss with induced miR-34 in A549 – imaging, A549 dox-inducible miR-34, nuclei and caspase counts, primary screen (AID 1347080;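 active means compounds whose cell count with miR-34 switched on is under 0.7 times the count with it off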); details: A549 miR-34 inducible, Hoechst nuclei count, 48 h
# [7] = blockers of cellular phospholipid synthesis – cell-based, LOPAC library, screen 4, primary screen (AID 1347384); details: animal cells, phospholipid biosynthesis inhibition screen; at 10 µM
# [8] = galactose survival enhancers in mitochondrial complex I cybrids – cell-based, galactose medium, ATP luminescence, primary screen (AID 1645843;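 active means z-score of at least 1.8 in each of two replicates, scored against plate mean and spread of sample wells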;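 further: positive z means more ATP and so rescue of galactose-driven cybrid death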); details: complex I mutant cybrid cells, 72 h, stronger effect = higher value
# [9] = compounds altering viability of human ES cells (AID 493140); details: human embryonic stem cell survival screen; stronger effect = higher value;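 further: cells exposed to compounds for four days before counting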
# [10] = P. berghei load reduction in hepatocytes – cell-based, HepG2, luciferase luminescence, HepG2 viability, primary screen (AID 624349; in the data active means parasite load remaining mostly below about 12%, no sharp cut-off; inactive means mostly above about 10%;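 further: 100% = mean of DMSO negative control wells on the same plate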); details: P. berghei liver stage in HepG2, luciferase luminescence, concentration not given here; parasite load remaining: stronger effect = lower value; viability: measured here: HepG2 viability without parasites
# [11] = EMT-state selective cytotoxicity in co-culture – imaging, PC-3E GFP, TEM4-18 mCherry, primary screen (AID 1345086;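 active means compounds killing one labelled cell type while sparing the other, by normalised counts and ratio limits, not self-fluorescent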;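 on all read-outs here: cells exposed to compound for 72 h before imaging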;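 on red/green cell ratio (normalised): normalised mesenchymal count divided by normalised epithelial count so high means epithelial killing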); details: PC-3E GFP / TEM4-18 mCherry co-culture, imaging cell counts, at 1 µM; for red/green cell ratio (normalised): actives lie on both sides
# [12] = target: Mitogen-activated protein kinase 7 (Homo sapiens) (UniProt Q13164); assay: Gal4-ERK5 driven luciferase induction – cell-based, HTS, primary screen (AID 1508626;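 active means luciferase signal above three times the same-plate solvent-only control wells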;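 further: luciferase driven by Gal4-ERK5 fusion binding five Gal4 sites before minimal TATA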); details: HeLa Gal4-ERK5 transactivation, 18 h, at 5 µM, stronger effect = higher value
# Mitogen-activated protein kinase 7 (Homo sapiens), sequence (Q13164 whole entry, looked up, the tested form may be a part): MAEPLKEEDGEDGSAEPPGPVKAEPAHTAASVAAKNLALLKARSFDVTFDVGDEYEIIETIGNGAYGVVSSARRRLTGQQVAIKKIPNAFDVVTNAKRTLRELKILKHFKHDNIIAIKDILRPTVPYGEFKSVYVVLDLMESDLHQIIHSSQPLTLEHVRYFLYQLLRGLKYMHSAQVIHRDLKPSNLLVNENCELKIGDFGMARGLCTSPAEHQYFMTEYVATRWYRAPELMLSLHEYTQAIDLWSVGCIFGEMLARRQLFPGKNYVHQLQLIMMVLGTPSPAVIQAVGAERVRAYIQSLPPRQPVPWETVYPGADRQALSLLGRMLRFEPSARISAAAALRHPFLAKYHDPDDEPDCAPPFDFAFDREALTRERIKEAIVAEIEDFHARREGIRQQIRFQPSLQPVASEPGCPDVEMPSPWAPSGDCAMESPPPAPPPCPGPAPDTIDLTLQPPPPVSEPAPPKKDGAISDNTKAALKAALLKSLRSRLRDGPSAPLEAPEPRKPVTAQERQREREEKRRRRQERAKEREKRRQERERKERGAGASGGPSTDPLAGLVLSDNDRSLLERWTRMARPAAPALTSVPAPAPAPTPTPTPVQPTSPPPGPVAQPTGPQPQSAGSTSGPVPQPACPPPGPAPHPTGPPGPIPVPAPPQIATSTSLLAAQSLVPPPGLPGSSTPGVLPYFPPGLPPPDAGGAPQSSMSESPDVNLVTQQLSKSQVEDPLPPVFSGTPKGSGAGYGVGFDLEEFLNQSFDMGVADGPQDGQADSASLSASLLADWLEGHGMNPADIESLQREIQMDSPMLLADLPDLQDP
# [13] = MELAS cybrid and Rieske KO viability enhancers – cell-based, MELAS cybrids, Rieske KO mouse fibroblasts, CellTiter-Glo, primary screen (AID 1508586;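 active means mean z-score across replicates of 1.96 or higher in either the MELAS or the Rieske mutant cell line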;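 further: z relative to plate mean and SD of compound and empty wells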); details: low glucose
# [14] = yeast 75Q aggregation reduction – 75Q-TubU reporter (AID 1593); details: Yeast 75Q polyglutamine aggregation reporter
# [15] = restoration of touch response, mutant HTT neurons – whole organism, C. elegans mechanosensory neurons, N-terminal huntingtin (AID 1599); details: C. elegans polyQ-huntingtin mechanosensory neurons, stronger effect = higher value
# [16] = blockers of cytochrome c efflux from mitochondria – biochemical, purified mitochondria (AID 1603); details: stronger effect = lower value;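 further: mouse liver mitochondria challenged with calcium chloride; signal normalized to the plate average as 100%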
# [17] = polyglutamine aggregate formation blockers (AID 1604); details: polyglutamine-induced protein aggregation inhibition assay; stronger effect = higher value; tested at 2.5 µM
# [18] = glutamate transport activators, MN-1 cells, MN-1 cell line (AID 1612); details: MN-1 motor neuron cells, stronger effect = higher value;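 further: tested at 1 µM final; 0% = mean of DMSO vehicle wells on each plate; positive means more glutamate uptake than control and negative means less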
# [19] = 75Q-TubH aggregate inhibition, S. cerevisiae, yeast (AID 1616); details: S. cerevisiae 75Q-TubH polyglutamine aggregation suppression; stronger effect = higher value
# [20] = measured here: relative caspase fold change +Dox/-Dox
# [21] = measured here: total cells with miR-34 induction, stronger effect = lower value
# [22] = measured here: total cells without miR-34 induction
# [23] = measured here: epithelial PC-3E GFP cell survival
# [24] = measured here: mesenchymal TEM4-18 mCherry cell survival
# [25] = stronger effect = lower value, cell number ratio, induced over uninduced
structure (smiles),measurement,setting,value
Cc1[nH]c2ccc(O)cc2c1CCN,period change,[1],0.13 h (inactive)
same,inhibition,[2],-6% (inactive)
same,fluorescence ratio (interference),[3],0.9 (inactive)
same,remaining activity,[4],104% (inactive)
same,remaining activity,[5],118% (inactive)
same,fold change,[6]; stronger effect = lower value,1.04 (inactive) and 1.02 (inactive)
same,fold change,[6]; [20],0.914 and 0.703
same,cell count,[6]; [21],10800 and 9460
same,cell count,[6]; [22],10400 and 9310
same,outcome,[7],inactive
same,z-score,[8],0.345 (inactive) and -0.12 (inactive)
c1ccc2c(c1)[I+]c1ccccc1-2,period change,[1],-1.22 h (inactive)
same,inhibition,[2],-5% (inactive)
same,fluorescence ratio (interference),[3],1 (inactive)
same,remaining activity,[4],106% (inactive)
same,remaining activity,[5],103% (inactive)
same,fold change,[6]; stronger effect = lower value,1.1 (inactive) and 0.717 (inactive) and 0.928 (inactive)
same,fold change,[6]; [20],1.26 and 1.66 and 0.513
same,cell count,[6]; [21],1170 and 692 and 1240
same,cell count,[6]; [22],1070 and 966 and 1340
same,outcome,[7],active
same,z-score,[8],-1.03 (inactive) and -1.25 (inactive)
c1cncc(C2=NCCC2)c1,survival,[9],4.17 (inactive)
same,parasite load remaining,[10],113% (inactive)
same,viability,[10],106%
same,red/green cell ratio (normalised),[11],0.94 (inactive)
same,normalised cell number,[11]; [23],1
same,normalised cell number,[11]; [24],0.94
same,fold change,[6]; stronger effect = lower value,0.891 (inactive)
same,fold change,[6]; [20],1.54
same,cell count,[6]; [21],7680
same,cell count,[6]; [22],8620
same,luciferase signal,[12],48 AU (inactive)
CCCN1CCO[C@@H]2c3cc(O)ccc3OC[C@H]21,period change,[1],-0.065 hour (inactive) and 0.1 hour (inactive)
same,inhibition,[2],-4% (inactive) and -2% (inactive)
same,fluorescence ratio (interference),[3],1 (inactive)
same,remaining activity,[4],109% (inactive)
same,remaining activity,[5],102% (inactive)
same,fold change,[6]; stronger effect = lower value,0.978 (inactive) and 0.932 (inactive)
same,fold change,[6]; [20],1.67 and 0.977
same,cell count,[6]; [21],9750 and 8460
same,cell count,[6]; [22],9980 and 9070
same,z-score,[8],0.53 (inactive) and -0.06 (inactive)
S=C(NC1CCCCC1)N1CCC(c2cnc[nH]2)CC1,period change,[1],-1.93 h (inactive)
same,inhibition,[2],-3% (inactive)
same,fluorescence ratio (interference),[3],0.9 (inactive)
same,remaining activity,[4],89.7% (inactive)
same,remaining activity,[5],99.4% (inactive)
same,fold change,[6]; stronger effect = lower value,0.921 (inactive)
same,fold change,[6]; [25],0.93 (inactive)
same,fold change,[6]; [20],1.06 and 0.678
same,cell count,[6]; [21],8920 and 7940
same,cell count,[6]; [22],9690 and 8540
same,outcome,[7],inactive
same,z-score,"[13]; MELAS cybrid survival, CellTiter-Glo 48 h, stronger effect = higher value",0.603 (inactive)
same,z-score,"[13]; Rieske KO mouse fibroblast survival, CellTiter-Glo 72 h",0.478
same,z-score,[8],-0.46 (inactive) and -0.595 (inactive)
CO[C@H]1[C@H](O)[C@@H](O[C@H]2CC[C@]3(C=O)C4CC[C@]5(C)[C@@H](C6=CC(=O)OC6)CC[C@]5(O)C4CC[C@@H]3C2)O[C@@H](C)[C@@H]1O (stereo partly specified),score,[14],1.12
same,rescue above control,[15],-6.49
same,cytochrome c release ratio,[16],1.41
same,inhibition of aggregation,[17],0%
same,glutamate uptake change,[18],3.74%
same,aggregation suppression score,[19],1.22
same,parasite load remaining,[10],56.4% (inactive)
same,viability,[10],41.4%
same,red/green cell ratio (normalised),[11],0.18 (inactive)
same,normalised cell number,[11]; [23],0.18
same,normalised cell number,[11]; [24],0.03
CC1=NN=C(c2ccc(N)cc2)c2cc3c(cc2C1)OCO3,period change,[1],0.095 h (inactive)
same,inhibition,[2],3% (inactive)
same,fluorescence ratio (interference),[3],1 (inactive)
same,remaining activity,[4],114% (inactive)
same,remaining activity,[5],78.1% (inactive)
same,fold change,[6]; stronger effect = lower value,1.05 (inactive) and 1 (inactive)
same,fold change,[6]; [20],0.665 and 1.11
same,cell count,[6]; [21],10000 and 7840
same,cell count,[6]; [22],9520 and 7820
same,outcome,[7],inactive
same,z-score,[8],0.825 (inactive) and 4.29 (active)
CC(C)(C)c1o[nH]c(=O)c1CC(N)C(=O)O (stereo unspecified),period change,[1],-0.635 h (inactive)
same,inhibition,[2],-1% (inactive)
same,fluorescence ratio (interference),[3],1 (inactive)
same,remaining activity,[4],108% (inactive)
same,remaining activity,[5],110% (inactive)
same,fold change,[6]; stronger effect = lower value,1 (inactive) and 0.891 (inactive)
same,fold change,[6]; [20],1.8 and 0.776
same,cell count,[6]; [21],10700 and 8780
same,cell count,[6]; [22],10700 and 9850
same,outcome,[7],inactive
same,z-score,[8],-0.285 (inactive) and -0.155 (inactive)
C[C@]12CC[C@H](OC3OC(O)C(O)C(O)C3O)C=C1CCC1C2CC[C@]2(C)[C@@H](c3ccc(=O)oc3)CC[C@]12O (stereo partly specified),parasite load remaining,[10],-0.075% (inactive)
same,viability,[10],22.8%
same,red/green cell ratio (normalised),"[11]; counts scaled to control wells, 1 = unselective",0.18 (inactive)
same,normalised cell number,[11]; [23],0.18
same,normalised cell number,[11]; [24],0.03
same,fold change,[6]; [25],0.742 (inactive)
same,fold change,[6]; [20],0.885
same,cell count,[6]; [21],150
same,cell count,[6]; [22],202
C[N+](C)(C)CC#CCN1CCCC1=O,score,[14],1.29
same,rescue above control,[15],8.8
same,cytochrome c release ratio,[16],1.02
same,inhibition of aggregation,[17],53.5%
same,glutamate uptake change,[18],7.8%
same,aggregation suppression score,[19],1.08
same,period change,[1],-0.1 h (inactive)
same,inhibition,[2],-1% (inactive)
same,fluorescence ratio (interference),[3],1 (inactive)
same,remaining activity,[4],124% (inactive)
same,remaining activity,[5],112% (inactive)
same,fold change,[6]; stronger effect = lower value,1.08 (inactive) and 0.881 (inactive)
same,fold change,[6]; [20],1.78 and 1.33
same,cell count,[6]; [21],9690 and 9120
same,cell count,[6]; [22],8970 and 10300
same,outcome,[7],inactive
same,z-score,[8],0.5 (inactive) and 0.575 (inactive)
